Data: article PMC4336329 (PLoS ONE, 2015)
Screen size: about 310,000 compounds; about 14,000 (4.5%) showed an effect of 50% or more. Effects have a minus sign here. The sample as a whole holds a higher share of strong results than the screen did.

target: human ether-à-go-go-related gene (hERG) potassium channel (human, UniProt Q12809); experiment: primary screen, population patch clamp on CHO cells stably expressing hERG; higher = less effect of the substance
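Note: peak tail current of the secondary pulse compared with the same well before compound.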

Sequence of human ether-à-go-go-related gene (hERG) potassium channel (Q12809 whole entry, looked up): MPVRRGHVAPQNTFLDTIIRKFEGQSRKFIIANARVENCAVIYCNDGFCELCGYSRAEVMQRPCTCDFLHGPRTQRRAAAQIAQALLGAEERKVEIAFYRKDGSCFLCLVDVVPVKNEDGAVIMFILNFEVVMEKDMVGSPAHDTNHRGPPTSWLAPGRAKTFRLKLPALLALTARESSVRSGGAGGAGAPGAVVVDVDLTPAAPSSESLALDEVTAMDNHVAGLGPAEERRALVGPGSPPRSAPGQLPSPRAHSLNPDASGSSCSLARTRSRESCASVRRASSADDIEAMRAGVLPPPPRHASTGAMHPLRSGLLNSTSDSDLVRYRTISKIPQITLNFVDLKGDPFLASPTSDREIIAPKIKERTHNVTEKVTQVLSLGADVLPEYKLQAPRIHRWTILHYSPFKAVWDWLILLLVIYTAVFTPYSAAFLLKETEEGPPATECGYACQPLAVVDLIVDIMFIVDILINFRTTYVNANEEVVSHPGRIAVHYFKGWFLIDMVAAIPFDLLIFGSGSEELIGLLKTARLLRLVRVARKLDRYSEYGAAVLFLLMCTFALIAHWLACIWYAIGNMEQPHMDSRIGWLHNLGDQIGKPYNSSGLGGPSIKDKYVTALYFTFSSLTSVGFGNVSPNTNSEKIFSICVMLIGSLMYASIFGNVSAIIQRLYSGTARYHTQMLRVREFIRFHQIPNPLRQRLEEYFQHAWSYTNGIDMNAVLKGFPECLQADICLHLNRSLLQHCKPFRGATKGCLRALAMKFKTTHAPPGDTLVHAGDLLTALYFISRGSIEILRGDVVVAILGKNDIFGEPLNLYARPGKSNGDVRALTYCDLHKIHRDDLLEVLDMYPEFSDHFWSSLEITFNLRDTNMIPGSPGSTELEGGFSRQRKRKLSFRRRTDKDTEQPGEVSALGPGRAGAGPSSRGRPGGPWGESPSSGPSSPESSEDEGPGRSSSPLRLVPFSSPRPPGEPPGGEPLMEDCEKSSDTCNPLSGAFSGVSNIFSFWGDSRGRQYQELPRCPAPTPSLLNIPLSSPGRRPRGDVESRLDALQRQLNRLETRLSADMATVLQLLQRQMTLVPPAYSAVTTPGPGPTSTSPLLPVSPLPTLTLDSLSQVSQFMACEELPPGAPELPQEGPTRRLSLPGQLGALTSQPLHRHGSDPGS

Structure (SMILES) | hERG current change (%, negative = inhibition) at 10uM
CCN(CC)C(=O)CSc1nc2c(sc(=S)n2-c2ccccc2OC)c(=O)n1-c1ccccc1 | -4.22%
Cc1ccc(N/C(N)=N/c2nc(C)cc(C)n2)cc1 | -68.7%
Oc1ccc(Cc2ncc(C(F)(F)F)cc2Cl)cc1 | -15.4%
N/C(=N/OCC(=O)Nc1cccc2ccccc12)c1nonc1N | -14%
Cc1ccc(S(=O)(=O)/N=C2\C=C(Nc3cccc(C(=O)O)c3)C(=O)c3ccccc32)c(C)c1 | 27.9%
COc1ccc(C2=CC(=O)C[C@H](c3ccc(F)cc3)C2)cc1F | -16.5%
CC1CCc2c(sc(NC(=O)CCC(=O)O)c2C(=O)NC2CC2)C1 (stereo not shown) | 18.1%
C=C(C)c1cccc(C(C)(C)NC(=O)NC2CCCC2)c1 | 15.1%
COC(=O)c1ccc(CSc2ccc3nnc(-c4cccc(F)c4)n3n2)o1 | -62%
O=C(COc1ccccc1[N+](=O)[O-])N1CCC(Cc2ccccc2)CC1 | -16.1%
COc1cc2c(cc1OC)CN(C(C)C(=O)N1CCc3ccccc31)CC2 (stereo not shown) | -14%
Cc1cc(NC(=O)c2cccc(S(=O)(=O)N3CCC(C)CC3)c2)no1 | 0.978%
CC(=O)NC(CC(=O)O)c1ccc(F)cc1 (stereo not shown) | 0.22%
CC1C(=O)N2CCCc3cc(NC(=O)C4CCCCC4)cc1c32 (stereo not shown) | 4.17%
Cc1c(NC(=O)c2cc(-c3ccccc3)on2)c(=O)n(-c2ccccc2)n1C | -27.7%
CC(Oc1ccc(Cl)cc1)C(=O)N(C)CC(=O)Nc1ccc(N2CCOCC2)cc1 (stereo not shown) | 5.8%
COC(=O)c1ccc(CN2CCN(CCCc3ccccc3)C(CCO)C2)cc1 (stereo not shown) | -64.1%
CCOC(=O)C1CCCN(C(=O)C(=O)Nc2ccc3nc4n(c(=O)c3c2)CCCCC4)C1 (stereo not shown) | -1.21%
CCOc1ccc(Br)cc1C(=S)N1CCCC1 | 9.29%
CN(C)Cc1c(O)ccc2ccccc12 | 0.0591%
Br.C=CCn1c(=N)n(CC(=O)c2cccc([N+](=O)[O-])c2)c2ccccc21 | -56.7%
Cc1ccc(S(=O)(=O)CCC(=O)N2CCN(c3ccc(Cl)cc3)CC2)cc1 | -23.8%
COc1cc(Cl)c([C@@H]2C[C@H]3CN(c4ccccc4)C(=O)[C@]34CCCN24)cc1OC | -70.9%

Structure (SMILES) | hERG current change (%, negative = inhibition) at 10uM
Cc1onc(-c2ccccc2)c1C(=O)OCC(=O)Nc1ccc(C#N)cc1 | -27.7%
COc1ccccc1NC(=O)COc1coc(CN2CCN(c3ccccc3)CC2)cc1=O | -60%
CCCCCCCCOC(=O)c1nc(Cl)c(Cl)c(N)c1Cl | -66.3%
Nc1c(Cl)cc(-c2csc(N3CCCC3c3nc4cc(Cl)c(Cl)cc4n3CCCO)n2)cc1Cl (stereo not shown) | -2.8%
COc1ccc(CNS(=O)(=O)c2ccc(-n3cnnn3)c(C)c2)cc1 | -15.3%
Cc1cccc(C(=O)NCCN(C)C)c1.Cl | 8.43%
O=C(COc1ccc(F)cc1Cl)Nc1cc(S(=O)(=O)N2CCOCC2)ccc1N1CCCCC1 | 4.24%
COC(=O)c1ccc(OC(=O)C2CSC3(C)CCC(=O)N23)cc1 (stereo not shown) | -1.4%
CCc1c(C)nc2ncnn2c1N1CCC(C(=O)Nc2ccc(C)cc2)CC1 | -55.9%
Cc1ccc(-c2cc(C(=O)NCCCn3ccnc3)no2)cc1 | -42.9%
COCCN(CCOC)c1nc(-c2ccc(C)cc2)nc2ccccc12.Cl | -65.4%
CC(=O)N1c2ccc(S(=O)(=O)NCC3CCC(C(=O)NCc4ccc(C)o4)CC3)cc2CC1C (stereo not shown) | -3.13%
Cc1ccc(NC(=O)CN(C)C(=O)c2ccc(-n3cncn3)c([N+](=O)[O-])c2)cc1 | -49.2%
O=C(NCCCc1ccccc1)C1CCN(S(=O)(=O)c2ccc(F)cc2)CC1 | -60.7%
COc1ccc(OC)c(CNn2c(-c3cccc(C)c3)nc3ccccc3c2=O)c1 | 6.92%
Cl.O=C(CN1CCCC1)Nc1ccc(Br)cc1 | -1.25%
Cc1cccc2sc(N(CCCN3CCOCC3)C(=O)CS(=O)(=O)c3ccc(F)cc3)nc12.Cl | -16.9%
O=C(C1=C[C@H](c2coc3ccccc3c2=O)C[C@H](OCc2ccc(CO)cc2)O1)N1CCN(Cc2ccc3c(c2)OCO3)CC1 | -57.2%
O=C(CN1C(=O)NC2(CCc3ccccc32)C1=O)c1ccccc1 (stereo not shown) | 15.1%
CCc1nn(CC(=O)NCCCN2CCN(C)CC2)c(=O)c2cc3sccc3n12 | 7.04%
Cc1ccc(S(=O)(=O)c2nc(-c3cccs3)oc2NCc2cccnc2)cc1 | -18.3%
CCOC(=O)C1(Cc2cccc(OC)c2)CCN(C/C=C/c2ccccc2)CC1 | -75.9%
C#CCNC(=O)C1=C[C@@H](c2ccccc2)C[C@@H](OCCCCO)O1 | -13.4%

Structure (SMILES) | hERG current change (%, negative = inhibition) at 10uM
Cc1cc(Cl)c(OCCCSc2nc(C)cc(=O)[nH]2)c(Br)c1 | -10.3%
Cc1ccc(NC(=O)CS(=O)CC(=O)NC2CCN(Cc3ccccc3)CC2)c(C)c1 (stereo not shown) | -3.54%
COc1ccc(-c2nc(CSCC(=O)NC3CCN(Cc4ccccc4)CC3)c(C)o2)cc1OC | -40.9%
Cc1nnc2ccc(-c3cccc(NC(=O)Cc4cccs4)c3)nn12 | -25.9%
Cc1ccc(S(=O)(=O)CC(=O)Nc2cccc(C)n2)cc1 | 6.48%
O=C(OCc1ccc([N+](=O)[O-])cc1)c1cc([N+](=O)[O-])ccc1N1CCOCC1 | -76.1%
O=[N+]([O-])c1cccc2c(Cl)ccnc12 | -0.808%
CN(C)CC(C)(C)CNC(C(=O)Nc1ccc(Cl)cc1C(F)(F)F)c1ccccc1 (stereo not shown) | -76.9%
FC(F)(F)c1ccc(N2CCN(c3cc(-c4ccccc4)nc4ncnn34)CC2)nc1 | -65.1%
O=C1CC(c2ccco2)CC(O)=C1C=NCCN1CCN(C(=O)Nc2ccc(Cl)cc2)CC1 (stereo not shown) | -66.4%
Cc1ccc(C)c(OCc2cc(C(=O)N3CCN(c4ccccc4)CC3)no2)c1 | -31.4%
Cl.Fc1ccc(Nc2nc(N3CCOCC3)nc(N3CCOCC3)n2)cc1 | 4.26%
COc1cc(C(=O)NCCOc2cc(C)cc(C)c2)c(Br)c(OC)c1OC | -18.4%
O=C1c2ccccc2-c2ncnc3c(N4CCOCC4)cc(N4CCOCC4)c1c23 | -60%
CC1CCCC(NC(=O)COC(=O)c2ccc3ncsc3c2)C1C (stereo not shown) | -3.48%
CCOC(=O)C1(Cc2ccc(Cl)cc2)CCN(C2CCC2)CC1 | -44.9%
O=C(c1ccc(Br)cc1)N1CCCc2ccccc21 | -6.19%
COc1ccc(C(=O)N/N=C(\Cc2ncc[nH]2)c2ccccc2)cc1 | 2.43%
CCOC(=O)NC(=O)CSc1ccc2ccccc2n1 | 14%
COc1ccccc1C(CCN(Cc1cccs1)C(C)=O)c1ccco1 (stereo not shown) | -2.93%
CCNS(=O)(=O)c1ccc(CCC(=O)NCCC2=CCCCC2)cc1 | -23.6%
O=C(NCCC(=O)N1CCCCC1)c1ccccc1Cl | -14.2%
O=C(NC1CCCCC1)c1cc([N+](=O)[O-])ccc1N1CCCCC1 | -17%

Structure (SMILES) | hERG current change (%, negative = inhibition) at 10uM
O=C(Nc1nnc(Cc2ccccc2F)s1)c1ccccc1Cl | 12.6%
COc1ccc(NC(=O)CNC(=O)Cn2ccc3ccccc3c2=O)c(OC)c1 | 15%
Cc1ccc(C2=NNC(C(O)C(O)C(O)CO)S2)cc1 (stereo not shown) | 11.6%
CCCc1cc(=O)[nH]c(SC(C)C(=O)Nc2ccc3c(c2)OCCO3)n1 (stereo not shown) | -7.38%
Cn1c(SCC(=O)N/N=C/C=C\c2ccccc2[N+](=O)[O-])nc2ccccc21 | 10.4%
COc1ccc(NC(=O)/C(N=Nc2cc(S(=O)(=O)Nc3ccc(OC)cc3)ccc2OC)=C(\C)O)cc1 | 24.2%
O=C1N=C(N2CCCC2)S/C1=C\C=C\c1ccccc1 | -32.4%
O=S(=O)(NCC(c1cccnc1)N1CCOCC1)c1ccccc1 (stereo not shown) | 4.6%
CCn1cc(CN2CCN(CCc3ccccc3)C(CCO)C2)c(C)n1 (stereo not shown) | -31%
CC1=CCC2C(=O)N(CCc3c[nH]c4ccccc34)C(=O)C2C1 (stereo not shown) | -9.31%
Cc1ccc(C)c(OCCCC(=O)Nc2nccs2)c1 | 12.9%
Cc1ccc(C(=O)N(C)CCOc2ccccc2)cc1S(=O)(=O)N1CCCCC1 | -51.4%
O=C(O)/C=C/C(=O)Nc1ccc(Oc2ncnc3cc(Cl)ccc23)nc1 | 18.4%
CCOC(=O)c1c(C)[nH]c(C)c1C(=O)CSc1nnc(-c2ccco2)n1Cc1ccccc1 | -19.3%
COc1ccc(-n2ncc3c2CC(C)(C)CC3NC(=O)CCn2cncn2)cc1 (stereo not shown) | -42.2%
Cc1ccccc1-c1noc(CNC(=O)COc2ccccc2)n1 | -10.4%
CCn1nnc(NC(=O)c2cc3ccccc3o2)n1 | 4.36%
CC1(C)Cc2cccc(OCC(=O)N3CCN(c4ccccc4)CC3)c2O1 | -45.6%
CCCCOC(=O)CCCc1ccc([N+](=O)[O-])cc1[N+](=O)[O-] | -52%
COCC1CCCN(Cc2nc(C(c3ccccc3)c3ccccc3)no2)C1 (stereo not shown) | -19.6%
CCc1nc(SCc2cccnc2)c2c(=O)n(C)c(=O)n(C)c2n1 | -10.7%
COc1ccc(CCNC(=O)c2cc(S(=O)(=O)N(C)c3ccccc3)ccc2Cl)cc1 | -16.6%
